# Data published in ChEMBL document CHEMBL3988442, “University of Dundee, Small-Polar-MMV Screening Library” (2021).
# Hit rate of the full screen: of about 48,000 compounds, about 13,000 (27%) showed an effect of 50% or more. The list shows a part of the results.
# Test system: Wolbachia pipientis
# Assay: Anti-Wolbachia Cell-Based Screen
# Type: functional
# Design: scale not given: in the data most compounds retested in dose-response had high values
# Details: 5 µM
row,Structure (SMILES),Percent Effect [%]
1,Cc1ccc(-c2nc(CCNC(=O)NC3CCN(C)CC3)co2)cc1,-5.87
2,COCCCN1CCCC2(CCN(S(=O)(=O)c3cccnc3)C2)C1=O (stereo not given),-3.769
3,Cc1cc2ccccc2n1CCC(=O)N1CCC[C@H]1C(N)=O,-2.793
4,NC(=O)C1(CCCc2ccccn2)CCCN(c2ncccn2)C1 (stereo not given),87.14
5,O=C(c1ncncc1Cl)N1CCN(c2ccc(Cl)cc2)CC1,-23.14
6,O=C(Nc1ccc(-c2csnn2)cc1)N1CCN2CCCCC2C1 (stereo not given),5.858
7,Cc1cc(CN(C2CC2)C(C)C(C)C)no1 (stereo not given),5.492
8,Cc1cc(C(C)NC(=O)c2c[nH]c(=O)c(Cl)c2)c(C)o1 (stereo not given),-8.782
9,O=C(O)C(F)(F)F.O=C(O)C(F)(F)F.c1csc(CN2CCO[C@@H]3CN(C4CCOCC4)C[C@@H]3C2)c1,-1.995
10,CC(=O)N1CCc2c(nc(N(C)C)nc2NCCc2cccs2)C1,30.52
11,Cc1ccn2c(=O)cc(CSCC(=O)Nc3nnc(C(C)C)s3)nc2c1,111
12,CCOc1ccc(N(C)Cc2nnc(C3CC3)o2)cc1,-1.111
13,Cc1ccoc1C(=O)N1CCOCC2(CCN(c3ncccn3)C2)C1.O=C(O)C(F)(F)F (stereo not given),0.2458
14,CNc1cc(N2CCCC2CNCc2ccc(Cl)o2)ncn1 (stereo not given),6.692
15,Cc1nc(-c2cccc(C(=O)N(C)C)c2)cs1,-24.42
16,CCCN(CCO)C(=O)C1CCC(=O)N(CCc2ccc(Cl)cc2)C1 (stereo not given),-1.106
17,Cc1ccc(O)c(CN2CCc3nc(-c4cccnc4)nc(O)c3C2)c1,101.6
18,Cc1nnc2n1CCN(C(=O)c1cn(-c3ccc(F)cc3)nn1)C2,133.8

row,Structure (SMILES),Percent Effect [%]
1,CCS(=O)(=O)N1CCc2c(CN(C)Cc3ccco3)cncc2C1.Cl.Cl,0.2646
2,CN1CCC2(CC1)CC(NC(=O)c1csnn1)c1ccccc1O2.O=C(O)C(F)(F)F (stereo not given),-8.669
3,CC1CCN(C(=O)c2cccc(CN3CCOCC3)c2)CC1,117.9
4,Cc1ncncc1C(=O)N1CCCC(Cc2nccs2)C1 (stereo not given),112.8
5,N#Cc1cccnc1Oc1cc(F)c(CN2CCCC2)c(Cl)c1,85.58
6,COc1ccc(NC(=O)N2CCC(CSC)C2)cc1C (stereo not given),-50.59
7,Cc1cccc2c1nc(CCO)n2-c1ccc(N)nc1,-17.09
8,Cc1ccc(NC(=O)NCC(c2cnn(C)c2)N(C)C)c(C)c1 (stereo not given),-2.112
9,Cc1noc(C)c1CSCc1nc(N)c2ccccc2n1,-9.423
10,Cn1cc(-c2cc(-c3cnn(C)c3)n(CC(=O)NC3CC3)n2)cn1,98.73
11,CCOC1CC2(CCN(C(=O)COC)CC2)c2cc(F)ccc21 (stereo not given),-4.976
12,CC(NC(=O)CCC1CCCCC1)c1nnc2n1CCC2 (stereo not given),97.89
13,CCN1CC(O)CN(C(=O)c2ccc(SC)cc2)CC1=O (stereo not given),105.2
14,CC(=O)N1CCCC1c1cccc(C)c1C (stereo not given),2.963
15,Fc1ccc(CN2CCCC3(COCCN(Cc4c[nH]nn4)C3)C2)cc1.O=C(O)C(F)(F)F.O=C(O)C(F)(F)F (stereo not given),-5.043
16,CN(Cc1cc(C[C@@H]2C[C@H](N)C2(C)C)no1)c1ccccc1,4.71
17,Cc1nc(C)n(CCCNC(=O)C(C)n2ccnc2C(C)C)n1 (stereo not given),3.373
